# Sampled rows, rich in hits. Any-hit rate of the full collection: about 4.7%.
# SKKanGAS inh: blocks kanamycin growth of S. pyogenes SKKanGAS strain; AID 1662; 1.3% of 300,000 active; BacTiter-Glo, 6 h; inhibition, % at 7.5 µM;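 active means mean replicate score, as percent of positive control median, at least 50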;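 further: strain carries kanamycin resistance gene driven by streptokinase promoter and grows in 40 µg/ml kanamycin; loss of luminescence reflects streptokinase promoter inhibition or plain growth inhibition; 0% = median of DMSO wells and 100% = positive control at its reference dose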
# tim10-1 inh: growth inhibitors of tim10-1 mutant yeast | 2.2% of 330,000 active | S. cerevisiae tim10-1 ts strain growth, BacTiter-Glo, 24 h | inhibition, % at 20 µM;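 active means inhibition of at least 40%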;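 further: mutant grown at 25 °C; 0% = DMSO wells with yeast and 100% = wells holding no yeast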
# Calb FLC: affects C. albicans growth with fluconazole; C. albicans CaCi-2 (fluconazole-resistant clinical isolate) + fluconazole, Alamar Blue growth, 48 h; growth inhibition, % (concentration not given with the values); 0.57% of 300,000 active; AID 1979;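 active means growth inhibition above about 58% in most replicates, limit read from the data, passing the limit was not always enough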;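 further: all wells also contain fluconazole at 8 µg/ml as a sub-toxic cotreatment; 0% = median of DMSO wells and 100% = median of geldanamycin control wells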
# PfHsp90 set2: growth inhibition of yeast expressing Plasmodium Hsp90; inhibition, % at 9.4 µM; 0.32% of 310,000 active; S. cerevisiae expressing PfHsp90, BacTiter-Glo ATP, 48 h; yeast lacking PDR1 and PDR3 efflux regulators;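 active means every replicate shows inhibition above about 80%, whatever the replicate mean, limit read from the data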;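 further: 0% = DMSO neutral controls and 100% = 20 µM radicicol positive controls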
# TIM10 inh: growth inhibitors of TIM10 yeast strain. S. cerevisiae TIM10 strain growth, BacTiter-Glo luminescence, 24 h. AID 463195. inhibition, % at 10 µM. 1.4% of 330,000 active;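 active means inhibition of 40% or more at the single tested concentration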;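 further: wild-type TIM10 isogenic control strain grown at permissive 25 °C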
# tim23-1 inh: tim23-1 yeast growth inhibition; S. cerevisiae tim23-1 growth, BacTiter-Glo luminescence, 24 h; inhibition, % at 20 µM; 1.3% of 330,000 active; AID 463212;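 active means growth inhibition of the mutant yeast at or above 50%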;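 further: temperature-sensitive mutant grown at 25 °C; plate controls were DMSO-treated mutant yeast for no effect and medium wells lacking yeast for full effect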
# tim10-1 confirm: tim10-1 yeast growth inhibition, confirmed | shares compounds with tim10-1 inh | S. cerevisiae tim10-1 ts strain growth, BacTiter-Glo, 24 h | inhibition, % at 20 µM | 56% of 7,400 active;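 active means inhibition of yeast growth at or above a set limit in either of two repeat tests at 20 µM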;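 further: tim10-1 mutant grown at permissive 25 °C to find synthetic lethal compounds; 0% = DMSO yeast wells and 100% = medium wells without yeast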
# tim10 confirm: TIM10 yeast growth inhibition, confirmed. shares compounds with TIM10 inh. S. cerevisiae tim10 strain growth, BacTiter-Glo luminescence, 24 h. inhibition, % at 10 µM. 63% of 4,600 active;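 active means inhibition of yeast growth at or above a set limit in either of two replicates at 10 µM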;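 further: this counterscreen used the strain with wild-type TIM10; 0% = yeast with DMSO and 100% = medium wells lacking yeast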
# tim23-1 confirm: confirmation of tim23-1 mutant yeast growth inhibitors. inhibition, % at 20 µM. AID 463218. 83% of 4,400 active. S. cerevisiae tim23-1 growth, BacTiter-Glo luminescence, 24 h. shares compounds with tim23-1 inh;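 active means inhibition above about 39% in either of two replicate wells at 20 µM, limit read from the data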;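 further: temperature-sensitive tim23-1 mutant grown at 25 °C; 0% = DMSO wells with yeast and 100% = medium wells without yeast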
# * = called active by the depositor; . = not tested or not shown.
SMILES,SKKanGAS inh,tim10-1 inh,Calb FLC,PfHsp90 set2,TIM10 inh,tim23-1 inh,tim10-1 confirm,tim10 confirm,tim23-1 confirm
CC1(C)Cc2c(sc(NC(=O)C(=O)N3CCOCC3)c2C(N)=O)CO1,-4,0,-6,29,1,-9,.,.,.
Cc1ccc(C2=NCCn3c2c2ccc(C(F)(F)F)cc2[n+]3[O-])cc1,-9,-4,35,13,-10,1,.,.,.
CCC(/C=C1\Sc2ccc(OC)cc2N1CCO)=C\c1sc2ccc(OC)cc2[n+]1CCO,.,62*,.,49,49*,64*,49*,-24,53*
O=C(NCc1cccnc1)/C(=C/c1ccc(-c2ccc(Cl)cc2)o1)S(=O)(=O)c1ccccc1,-2,52*,19,22,53*,59*,48*,49*,57*
Cc1oc2c(c1C(=O)N1CCC(C)CC1)C(=O)c1ccccc1C2=O,14,52*,-5,.,45*,74*,43*,40*,67*
O=Nc1c2nc3ccccc3n(O)c-2c2ccccc12,22,84*,3,.,75*,40,83*,71*,.
COc1ccc2c(c1)c1ccc3c(c1n2C)C(=O)C=CC3=O,.,47*,.,7,55*,68*,60*,93*,-19
O=C(N/N=C/c1ccc([N+](=O)[O-])o1)c1ccc2c(c1)OCO2,3,64*,29,25,64*,79*,60*,52*,23
O=[N+]([O-])c1cc(/C=N/NC(=S)Nc2ccccc2Cl)ccc1Cl,.,46*,-1,-12,36,20,14,.,.
CN(c1ccccc1)S(=O)(=O)c1ccc(NC(=O)c2ccco2)cc1,2,33,18,0,28,44,.,.,.
COc1ccc(CC(=O)NC(=S)Nc2cccc(C)c2)cc1,-9,46*,-22,-3,47*,62*,29*,36*,46*
CCOc1ccc(C(C)(C)C)cc1S(=O)(=O)n1nc(C)cc1C,5,46*,-5,32,46*,54*,41*,0,51*
COc1cccc(C2N=C(c3ccccc3C)NO2)c1OC (stereo not drawn),5,-12,-10,-22,15,14,.,.,.
COc1cccc(CN(C)C(=O)CSc2nc3ccccc3[nH]2)c1OC,-4,34,-8,20,21,19,.,.,.
COc1ccc(-c2c[n+](CC(=O)N3c4ccccc4Sc4ccccc43)c3n2CCC3)cc1,-1,-22,62,-1,1,-6,.,.,.
O=C(NNC(=S)NC(=O)c1ccccc1[N+](=O)[O-])c1ccccc1Cl,1,16,13,5,14,13,.,.,.
N#CC1=C(N)OC(c2ccccc2)=C(C#N)C1c1ccc2c(c1)OCO2 (stereo not drawn),-2,62*,41,-35,82*,72*,56*,71*,75*
NNc1nc(-c2ccccc2)cc(-c2ccc(Br)cc2)n1,46,55*,4,16,39,55*,50*,.,58*
Cc1cc(-c2ccc(N=Nc3c(S(=O)(=O)O)cc4cc(S(=O)(=O)O)cc(N)c4c3O)c(C)c2)ccc1N=Nc1c(S(=O)(=O)O)cc2cc(S(=O)(=O)O)cc(N)c2c1O,.,65*,.,.,55*,72*,66*,47*,77*
O=C1C(N2CCOCC2)=C(n2nnc3ccccc32)C(=O)c2ccccc21,30,64*,-19,38,78*,83*,60*,69*,89*
CC1(NC(=O)c2cccc(S(=O)(=O)N3CCN(c4ccc(F)cc4)CC3)c2)CCS(=O)(=O)C1 (stereo not drawn),-2,16,-5,14,4,7,.,.,.

# Screening data from PubChem.
